Source: PubChem BioAssay
Calls of active or inactive are those of the source.

How the values were obtained:
[1] = system: Plasmodium falciparum Sir2 (PF13_0152, Sir2A); assay: pfSir2 binders on small-molecule microarrays, primary screen, biochemical, small-molecule microarray, 635 nm fluorescence (AID 1098); conditions: small-molecule microarray binding, fluorescence 635 nm; higher = more signal;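 further: score merges spot fluorescence intensity with its signal-to-noise ratio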
[2] = small-molecule microarray binders of probe aDKK1, primary screen, biochemical, biotinylated probe, 635/667 nm fluorescence (AID 1099); conditions: higher = more signal;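 further: score merges 667nm spot fluorescence with signal to noise across triplicate slides; reference of the scale not given here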
[3] = small-molecule microarray binders of probe aCHRDL2, primary screen, biochemical, biotinylated probe, 635/667 nm fluorescence (AID 1100); conditions: higher = more signal
[4] = splicing luciferase reporter signal modulators, primary screen, spliceosome inhibition project, cell-based, HEK293, splice +/- reporter (AID 1101); conditions: luminescence, 24 h, higher = more signal, called active from +8 up or from −8 down;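 further: HEK293 cells carrying a splicing-competent luciferase reporter gene; test concentration not given here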
[5] = biological target: Fibroblast growth factor 10 (Homo sapiens) (UniProt O15520); assay: FGF10 binders on small-molecule microarrays, primary screen, biochemical, small-molecule microarray, 635 nm fluorescence (AID 1102); conditions: FGF10 binding, fluorescence 635 nm, higher = more signal
[6] = system: glycogen synthase kinase-3 (GSK3A per assay name; protocol says GSK3B); assay: GSK3 binders on small-molecule microarrays, primary screen, biochemical, small-molecule microarray, 635 nm fluorescence, GSK3A (AID 1103); conditions: small-molecule microarray binding, fluorescence 635 nm; higher = more signal; further: the record names both GSK3A and GSK3B
[7] = biological target: Epidermal growth factor receptor (Homo sapiens) (UniProt P00533); assay: EGFR binders on small-molecule microarrays, primary screen, biochemical, small-molecule microarray, 635 nm fluorescence (AID 1104); conditions: EGFR binding, higher = more signal;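 further: score merges 667 nm emission intensity with spot signal to noise over triplicate slides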
[8] = biological target: Follistatin-related protein 3 (Homo sapiens) (UniProt O95633); assay: FSTL3 binders on small-molecule microarrays, primary screen, biochemical, small-molecule microarray, 635 nm fluorescence (AID 1105); conditions: FSTL3 binding, higher = more signal;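 further: score merges emission near 667 nm and signal to noise per printed spot across three slides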
[9] = biological target: Dickkopf-related protein 1 (Homo sapiens) (UniProt O94907); assay: DKK1 binders on small-molecule microarrays, primary screen, biochemical, small-molecule microarray, 635 nm fluorescence scan (AID 1106); conditions: DKK1 binding, higher = more signal;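 further: score merges emission near 667 nm with signal to noise over three replicate slides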
[10] = system: Inhibin beta A chain (activin A); assay: INHBA (activin A) binders on microarrays, primary screen, biochemical, small-molecule microarray, 635 nm fluorescence scan (AID 1107); conditions: small-molecule microarray binding, higher = more signal;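 further: mouse activin A protein probed at 4.33 µg/mL on printed slides; score merges bound-protein fluorescence near 667 nm with spot signal-to-noise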

Dickkopf-related protein 1 (Homo sapiens), sequence (O94907 whole entry, looked up): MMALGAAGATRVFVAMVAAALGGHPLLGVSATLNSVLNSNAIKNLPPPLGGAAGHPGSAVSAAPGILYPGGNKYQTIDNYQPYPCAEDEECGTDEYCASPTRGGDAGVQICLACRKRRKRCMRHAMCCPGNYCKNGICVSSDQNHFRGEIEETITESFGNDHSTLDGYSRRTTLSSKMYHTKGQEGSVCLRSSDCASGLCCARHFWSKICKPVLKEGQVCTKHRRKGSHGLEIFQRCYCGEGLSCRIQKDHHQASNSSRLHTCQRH
Follistatin-related protein 3 (Homo sapiens), sequence (O95633 whole entry, looked up): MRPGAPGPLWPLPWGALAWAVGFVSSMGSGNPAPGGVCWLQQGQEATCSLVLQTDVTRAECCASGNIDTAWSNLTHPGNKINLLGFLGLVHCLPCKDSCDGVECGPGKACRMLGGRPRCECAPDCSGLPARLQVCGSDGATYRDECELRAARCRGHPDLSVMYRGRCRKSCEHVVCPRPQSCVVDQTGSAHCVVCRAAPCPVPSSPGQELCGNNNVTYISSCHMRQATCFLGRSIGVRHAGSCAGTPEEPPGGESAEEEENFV
Fibroblast growth factor 10 (Homo sapiens), sequence (O15520 whole entry, looked up): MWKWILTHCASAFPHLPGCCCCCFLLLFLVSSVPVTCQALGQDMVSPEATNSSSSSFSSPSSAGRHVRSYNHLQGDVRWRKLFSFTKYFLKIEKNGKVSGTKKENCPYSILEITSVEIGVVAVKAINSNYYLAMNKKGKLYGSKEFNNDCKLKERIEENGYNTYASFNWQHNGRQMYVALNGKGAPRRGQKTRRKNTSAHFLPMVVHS
Epidermal growth factor receptor (Homo sapiens), sequence (P00533 whole entry, looked up): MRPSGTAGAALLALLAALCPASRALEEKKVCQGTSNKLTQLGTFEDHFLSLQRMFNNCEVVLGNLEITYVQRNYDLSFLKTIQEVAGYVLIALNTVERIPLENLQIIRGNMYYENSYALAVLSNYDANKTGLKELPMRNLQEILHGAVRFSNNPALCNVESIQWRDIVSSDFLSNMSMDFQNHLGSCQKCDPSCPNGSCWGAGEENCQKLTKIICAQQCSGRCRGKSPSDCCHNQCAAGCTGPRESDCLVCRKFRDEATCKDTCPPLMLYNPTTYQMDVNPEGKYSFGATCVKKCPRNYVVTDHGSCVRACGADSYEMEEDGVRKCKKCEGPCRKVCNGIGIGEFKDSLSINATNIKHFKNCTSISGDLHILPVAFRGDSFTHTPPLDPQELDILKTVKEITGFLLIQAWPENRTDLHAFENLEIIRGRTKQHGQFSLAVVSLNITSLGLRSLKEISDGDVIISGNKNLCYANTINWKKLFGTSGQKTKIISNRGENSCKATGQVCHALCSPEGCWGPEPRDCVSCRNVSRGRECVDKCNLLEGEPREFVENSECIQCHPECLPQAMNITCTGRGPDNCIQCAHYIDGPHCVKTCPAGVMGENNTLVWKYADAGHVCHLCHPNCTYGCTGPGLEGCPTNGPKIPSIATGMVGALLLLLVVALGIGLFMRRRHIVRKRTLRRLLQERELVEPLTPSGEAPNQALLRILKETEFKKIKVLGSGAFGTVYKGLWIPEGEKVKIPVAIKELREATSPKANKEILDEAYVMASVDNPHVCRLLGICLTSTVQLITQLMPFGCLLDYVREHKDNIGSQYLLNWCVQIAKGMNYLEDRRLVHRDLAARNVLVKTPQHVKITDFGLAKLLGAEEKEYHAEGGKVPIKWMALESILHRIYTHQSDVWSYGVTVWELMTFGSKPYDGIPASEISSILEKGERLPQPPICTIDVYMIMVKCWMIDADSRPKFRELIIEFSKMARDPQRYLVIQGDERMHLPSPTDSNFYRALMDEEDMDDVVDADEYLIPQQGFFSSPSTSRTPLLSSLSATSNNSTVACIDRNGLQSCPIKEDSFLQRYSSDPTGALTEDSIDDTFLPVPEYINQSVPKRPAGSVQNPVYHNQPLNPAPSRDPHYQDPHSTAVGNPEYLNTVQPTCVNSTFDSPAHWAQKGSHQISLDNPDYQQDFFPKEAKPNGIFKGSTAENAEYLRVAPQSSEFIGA

Structure (SMILES) | composite z-score [1] | composite z-score [2] | composite z-score [3] | z-score [4] | composite z-score [5] | composite z-score [6] | composite z-score [7] | composite z-score [8] | composite z-score [9] | composite z-score [10]
COCC1C2CC[C@H]3C(OCc4ccc(F)cc4C(F)(F)F)OC[C@]4(C)[C@H]3C2=C(CN4C(=O)OC(C)(C)C)[C@H](C)C1COC (stereo not given in full) | 1.45 | 1.04 | 1.23 | -0.625 (inactive) | 0.189 | 0.366 | 0.0761 | 0.45 | 0.202 | 0.939
O=C1OCC=C[C@H]2OC34C=CCN(Cc5ccccc5)C(=O)[C@H]3N(CCCO)C(=O)[C@@H]4[C@@H]12 (stereo not given in full) | 0.995 | 1.16 | 0.907 | -0.589 (inactive) | 0.0676 | 0.301 | -0.692 | 0.37 | -0.896 | 1.22
Cc1ccc(S[C@]2(C(=O)NCCCN(C)C)CC(=O)N(Cc3ccccc3)[C@@H]2c2ccc(CO)cc2)cc1 | -1.43 | 0.938 | 1.15 | -0.522 (inactive) | -1.01 | -0.726 | -1.03 | -1.26 | -0.909 | 0.591
O=C1c2ccccc2[C@](Cc2ccccc2I)(C(=O)O)[C@H](c2ccc(CO)cc2)N1Cc1ccccc1C(F)(F)F | 0.674 | -0.483 | -0.388 | 0.185 (inactive) | -0.414 | 0.464 | -0.709 | 0.19 | -0.376 | 0.353
C=CCN1C(=O)[C@]2(Cc3ccccc31)N=C(c1ccc(OCCCO)cc1)O[C@@H]2c1ccccc1 | 0.733 | 0.779 | 0.922 | 0.105 (inactive) | 1.43 | 0.881 | -0.0128 | 0.439 | 0.998 | 1.27
CS(=O)(=O)CCOC(=O)C1=CC(c2ccc(CO)cc2)=CC(c2cccs2)N(Cc2cccc(OC(F)(F)F)c2)C=C1C(=O)OCCS(C)(=O)=O (stereo not given) | 0.472 | 0.15 | 0.211 | -0.164 (inactive) | 1.02 | 0.88 | 0.084 | 0.919 | 0.353 | 1.33
COc1ccc([Si](C)(C)[C@H]2[C@H](CC(=O)N3CCC[C@H]3CO)O[C@@]3(C(=O)N(c4ccccc4)c4ccccc43)[C@@H]2C)cc1 | 1.28 | -0.344 | -0.28 | -1.82 (inactive) | -0.174 | -0.828 | 0.138 | 0.051 | 0.487 | 0.581
COC(=O)[C@@]1(Cc2ccc(F)cc2)[C@H]2c3cc(C(=O)N(C)C)n(CCCNc4ccc(C(F)(F)F)cc4Cl)c3C[C@H]2CN1C(=O)c1ccccc1 | 1.08 | 1.4 | 1.38 | -1.75 (inactive) | 0.808 | 1.29 | -0.19 | 1.2 | -0.667 | -0.0131
CCOC1=C2C(c3ccc(C)cc3)N(S(=O)(=O)c3ccc(C)cc3)CC2n2c(=O)n(-c3ccccc3)c(=O)n2C1 (stereo not given) | 0.818 | 0.579 | 0.5 | -0.0374 (inactive) | 1.04 | 1.29 | 0.559 | 1.26 | 0.424 | 0.329
COC(=O)c1nc2oc1CC[C@@H](CO)NC(=O)N(C)Cc1cn(nn1)C[C@H](Cc1ccccc1)NC2=O | 0.68 | -0.268 | 0.269 | -0.275 (inactive) | 0.133 | -0.587 | -0.647 | -0.221 | -0.4 | 0.697
NC(=O)NCC#Cc1ccc2c(c1)[C@]1(C(=O)N2)[C@H](c2ccc(O)cc2)N2[C@H](c3ccccc3)[C@H](c3ccccc3)OC(=O)[C@H]2[C@@H]1C(=O)N1CCN(c2ncccn2)CC1 | 0.681 | 0.337 | 0.372 | -0.0492 (inactive) | 0.602 | -0.398 | -0.232 | -0.483 | -0.122 | 0.862
[N-]=[N+]=Nc1ccccc1[C@@H]1OC(c2ccc(OCCCO)cc2)=N[C@]1(CCS(=O)(=O)c1ccccc1)C(=O)O | 1.25 | 0.541 | 0.54 | -1.27 (inactive) | 1.11 | 1.29 | 0.452 | 1.44 | 0.227 | 1.31
O=c1cccc(-c2ccccc2)o1 | 0.906 | -0.196 | -0.186 | 0.92 (inactive) | 0.421 | 0.211 | -0.648 | -0.337 | -0.1 | 1.4
CC(C)N1C(=O)c2ccccc2[C@](C)(C(=O)NCCCN(C)C)[C@@H]1c1ccc(CO)cc1 | 0.928 | 0.466 | 0.665 | -0.297 (inactive) | -0.543 | 1.4 | -0.968 | -0.749 | -1.78 | 0.814
COCCOC(=O)N1C(=O)[C@@]2(c3cc(C#CCC(C(=O)OC)C(=O)OC)ccc31)[C@H](c1ccccc1OCCO)N1[C@H](c3ccccc3)[C@H](c3ccccc3)OC(=O)[C@H]1[C@@H]2C(=O)Nc1nc2ccccc2s1 | 1.46 | 0.514 | 0.641 | -1.04 (inactive) | 1.33 | 1.14 | 0.692 | 1.4 | 0.785 | 1.1
COC(=O)[C@@]1(Cc2ccccc2)[C@H]2c3cc(C(=O)N(C)C)n(Cc4ccccc4)c3C[C@H]2CN1C(=O)c1ccccc1 | 1.05 | 0.855 | 0.816 | -1.03 (inactive) | 0.69 | -0.0617 | -0.262 | 0.383 | -0.61 | 0.735
CC(c1ccccc1)C(O)C1C=CC2C(=O)N(Cc3ccccc3)C(=O)C2N1n1cnnc1 (stereo not given) | 0.424 | 0.492 | 0.675 | -0.605 (inactive) | 0.691 | 0.29 | 0.153 | 0.369 | -0.174 | 0.813
C=C(CCCC)/C(=C/C[C@@H](OC(=O)c1ccncc1)c1ccc(CO)o1)c1cc(C(=O)OC)ccc1OC | 1.5 | 0.0296 | -0.363 | 0.674 (inactive) | 0.833 | 1.31 | 0.669 | 1.03 | 0.744 | 0.775
CCOC(=O)C1=C[C@@H](C(C)(C)C)N(S(=O)(=O)c2ccc(C)cc2)[C@H]1c1ccc(Cl)c(Cl)c1 | 1.1 | 0.665 | 0.827 | 0.425 (inactive) | 0.733 | 1.3 | 0.481 | 0.924 | 0.023 | 0.326
NC(=O)NCC#Cc1ccc2c(c1)[C@]1(C(=O)N2)[C@H](C(=O)NC[C@H](O)c2ccccc2)[C@H]2C(=O)O[C@H](c3ccccc3)[C@H](c3ccccc3)N2[C@@H]1c1ccccc1OCCO | 1.3 | -0.0611 | 0.729 | -0.416 (inactive) | 0.588 | -0.425 | 0.143 | -0.0845 | -1.04 | 0.286
C=CCN1C(=O)[C@@]2(O[C@@H](CCO)[C@H]([Si](C)(C)c3ccc(OC)cc3)[C@H]2C)c2cc(N3C(=O)COc4ccccc43)ccc21 | 1.16 | -0.447 | -0.0458 | -3.26 (inactive) | 0.993 | 0.324 | -0.289 | 0.193 | -0.609 | -0.145
COc1ccc(C(O)C2C=CC3C(=O)N(c4ccccc4)C(=O)C3N2Nc2ccccc2)c2ccccc12 (stereo not given) | 1 | 0.927 | 0.947 | 0.66 (inactive) | -0.0394 | 0.0564 | -0.413 | 0.165 | -0.611 | 1.19
O=C(NCC(O)CO)[C@@]1(Cc2ccccc2)COC(c2ccc(OCCCO)cc2)=N1 (stereo not given in full) | -0.509 | 0.549 | 0.536 | 0.138 (inactive) | -0.309 | -0.546 | -0.198 | -1.21 | -0.92 | 0.656
C=CCN1Cc2ccccc2C[C@@]2(COC(c3ccc(OCCCO)cc3)=N2)C1=O | 1.03 | 1.02 | 1.15 | -1.13 (inactive) | 0.489 | 0.597 | 0.437 | 0.68 | 0.644 | 1.59
COc1ccc([Si](C)(C)[C@@H]2[C@@H](CCn3cc([C@H](O)c4ccccc4)nn3)O[C@]3(C(=O)N(C)c4ccccc43)[C@H]2C)cc1 | 0.839 | -0.202 | 0.28 | 0.0848 (inactive) | 0.0782 | 0.11 | 0.0033 | -0.291 | 0.0052 | 0.283
C=C(CCCC)C(=O)CC[C@H](OC(=O)c1ccccc1-c1ccccc1C(=O)O)c1ccc(CO)o1 | 1.15 | -0.28 | -0.635 | 0.144 (inactive) | 1.51 | 1.1 | 0.264 | 1.2 | 1.02 | 0.64
